Test [1] in a line: qHTS of pediatric cancer cell lines to identify multiple opportunities for drug repurposing: Primary screen for TC32 cells (AID 1347089). Note: nearly all actives have a fitted effect of over 60% in size. Note: potency is the fitted concentration of half-maximal effect. In a few lines:
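TC32 cells, 500-1,000/well in growth medium, compound-treated 48 h at 37 °C; viability from CellTiter-Glo luminescence. Primary screen: MIPE 11-point (0.78 nM–46 µM final), NPC 8-point (0.59 nM–46 µM final); confirmatory at 11-point dilutions.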
(Quantitative high-throughput screening tests each substance at several concentrations.)

A short description of test [2]: qHTS of pediatric cancer cell lines to identify multiple opportunities for drug repurposing: Primary screen for DAOY cells (AID 1347090). Note: nearly all actives have a fitted effect of over 55% in size. Note: potency is the fitted concentration of half-maximal effect. The method, boiled down: (§1)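 Eight- or eleven-point concentration series, 48 h treatment at 37 degrees C in growth media; readout CellTiter-Glo luminescence. Potency and efficacy were taken from the concentration-response curves.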

The nature of test [3]: qHTS of pediatric cancer cell lines to identify multiple opportunities for drug repurposing: Primary screen for SJ-GBM2 cells (AID 1347091). Note: potency is the fitted concentration of half-maximal effect. The method, boiled down:
as §1

The nature of test [4]: qHTS of pediatric cancer cell lines to identify multiple opportunities for drug repurposing: Primary screen for A673 cells (AID 1347092). Note: nearly all actives have a fitted effect of over 45% in size. Note: potency is the fitted concentration of half-maximal effect. In a few lines:
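A673 cells (500-1,000 cells/well) were treated 48 hours at 37 degrees C with compounds at 11-point (0.78 nM to 46 µM) or 8-point (0.59 nM to 46 µM) dilutions. Viability read by CellTiter-Glo luminescence; concentration-response curves fitted.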

Test [5] is described as follows: qHTS of pediatric cancer cell lines to identify multiple opportunities for drug repurposing: Primary screen for SK-N-MC cells (AID 1347093). Note: potency is the fitted concentration of half-maximal effect. In a few lines: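 Metabolically active cells were quantified by ATP-dependent luminescence (CellTiter-Glo, 15 min at room temperature) following 48 h treatment. Cells had been plated at 500-1,000 per well and settled for 5 h beforehand.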

Test [6] can be described thus: qHTS of pediatric cancer cell lines to identify multiple opportunities for drug repurposing: Primary screen for BT-37 cells (AID 1347094). Note: potency is the fitted concentration of half-maximal effect. In a few lines: (§2)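 Cells plated at 500-1,000/well in growth medium, compounds added after 5 h. MIPE tested at 11 points (from 0.78 nM), NPC at 8 points (from 0.59 nM). CellTiter-Glo luminescence after 48 h; concentration-response curves from primary screen.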

The nature of test [7]: qHTS of pediatric cancer cell lines to identify multiple opportunities for drug repurposing: Primary screen for NB-EBc1 cells (AID 1347095). Note: potency is the fitted concentration of half-maximal effect. In a few lines:
as §2

Test [8] can be described thus: qHTS of pediatric cancer cell lines to identify multiple opportunities for drug repurposing: Primary screen for U-2 OS cells (AID 1347096). Note: nearly all actives have a fitted effect of over 50% in size. Note: potency is the fitted concentration of half-maximal effect. In a few lines: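 Cells (500-1,000/well) in growth media were settled 5 h at 37 degrees C, then given compounds for 48 h. Viability was read as CellTiter-Glo luminescence. Primary runs used MIPE at 11 points (0.78 nM-46 µM) and NPC at 8 points (0.59 nM-46 µM); follow-ups used 11 points.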

Test [9] concerns the target Parathyroid hormone/parathyroid hormone-related peptide receptor (Homo sapiens) (UniProt Q03431). Kind of test: qHTS for PTHR1 Agonists: Optimization Screen against the NCGC LOPAC library (AID 1347079).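 Note: GloSensor cAMP luminescence in HEK-293 GP2 cells expressing human PTHR1 with IBMX.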 In a few lines: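 Compounds were tested across a qHTS titration. PTHR1-expressing GP2 cells report cAMP rises via GloSensor luminescence after 1 hr compound exposure at 37C with IBMX present.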

Test [10] deals with Tyrosine-protein phosphatase non-receptor type substrate 1 (Homo sapiens) + Leukocyte surface antigen CD47 (Homo sapiens) (UniProt P78324+Q08722). The test is described as follows: CD47-SIRPalpha protein protein interaction - Alpha assay qHTS validation (AID 1347059).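 Note: bead proximity luminescence from CD47 binding SIRPalpha after compound preincubation with SIRPalpha.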 The method, boiled down: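 Soluble extracellular domains: Avi-tag biotinylated SIRPalpha (25 nM) preincubated 30 min RT with compound, then 6His-CD47 (12.5 nM) 30 min; Ni-NTA acceptor and streptavidin donor beads (10 ug/mL) 30 min, AlphaScreen read. PBS pH 7.4, 0.05% IGEPAL.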

A number with no mark means an inactive call. Records with an inconclusive call do not appear. Calls of active or inactive are those of the source. Calls come from the whole dose curve; as a rule, active = well fitted curve in the direction sought with a large enough effect; inconclusive = small, poorly fitted or top-dose-only effect, or another doubt; inactive = no such curve, though single readings can be large; an effect the other way counts as inactive or inconclusive.

Parathyroid hormone/parathyroid hormone-related peptide receptor (Homo sapiens), sequence (Q03431 whole entry, looked up): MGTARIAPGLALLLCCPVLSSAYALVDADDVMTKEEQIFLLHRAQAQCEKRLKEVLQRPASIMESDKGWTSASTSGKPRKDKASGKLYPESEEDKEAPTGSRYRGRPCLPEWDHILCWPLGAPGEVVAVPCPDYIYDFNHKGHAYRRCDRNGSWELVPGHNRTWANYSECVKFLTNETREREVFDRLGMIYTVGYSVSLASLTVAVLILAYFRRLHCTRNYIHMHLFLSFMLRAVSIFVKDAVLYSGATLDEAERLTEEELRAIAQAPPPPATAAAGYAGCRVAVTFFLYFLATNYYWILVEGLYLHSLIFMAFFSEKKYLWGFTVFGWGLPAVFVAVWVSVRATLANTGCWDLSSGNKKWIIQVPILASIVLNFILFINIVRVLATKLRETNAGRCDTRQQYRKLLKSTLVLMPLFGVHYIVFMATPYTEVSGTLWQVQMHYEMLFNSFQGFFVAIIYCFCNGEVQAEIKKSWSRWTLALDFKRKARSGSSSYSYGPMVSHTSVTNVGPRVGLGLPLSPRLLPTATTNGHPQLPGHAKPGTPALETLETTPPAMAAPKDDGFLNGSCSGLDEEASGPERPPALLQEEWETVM
Tyrosine-protein phosphatase non-receptor type substrate 1 (Homo sapiens) + Leukocyte surface antigen CD47 (Homo sapiens), sequence (P78324 whole entry, looked up, the tested form may be a part): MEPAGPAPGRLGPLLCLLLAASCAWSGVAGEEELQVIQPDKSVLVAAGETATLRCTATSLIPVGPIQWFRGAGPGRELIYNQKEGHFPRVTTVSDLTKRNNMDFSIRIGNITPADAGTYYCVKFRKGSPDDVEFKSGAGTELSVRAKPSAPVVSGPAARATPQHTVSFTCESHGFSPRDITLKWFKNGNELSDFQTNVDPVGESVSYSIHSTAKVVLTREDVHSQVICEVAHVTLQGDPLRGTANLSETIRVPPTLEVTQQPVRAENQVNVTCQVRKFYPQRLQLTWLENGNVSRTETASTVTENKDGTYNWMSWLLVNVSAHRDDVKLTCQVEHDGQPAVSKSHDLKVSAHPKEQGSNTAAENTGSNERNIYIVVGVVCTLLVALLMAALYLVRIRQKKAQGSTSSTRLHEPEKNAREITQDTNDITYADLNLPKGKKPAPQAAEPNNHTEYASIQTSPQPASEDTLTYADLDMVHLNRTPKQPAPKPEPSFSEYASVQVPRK
Tyrosine-protein phosphatase non-receptor type substrate 1 (Homo sapiens) + Leukocyte surface antigen CD47 (Homo sapiens), sequence (Q08722 whole entry, looked up, the tested form may be a part): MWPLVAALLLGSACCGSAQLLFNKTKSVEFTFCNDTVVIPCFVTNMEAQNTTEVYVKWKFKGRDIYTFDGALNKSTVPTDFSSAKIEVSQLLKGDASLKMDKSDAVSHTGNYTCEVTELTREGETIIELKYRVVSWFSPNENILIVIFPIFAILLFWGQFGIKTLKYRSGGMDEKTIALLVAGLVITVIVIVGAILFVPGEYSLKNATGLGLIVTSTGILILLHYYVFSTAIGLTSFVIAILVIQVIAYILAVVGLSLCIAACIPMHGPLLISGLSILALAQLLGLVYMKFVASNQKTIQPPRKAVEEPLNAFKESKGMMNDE

With `COc1ccc2c(c1)CC[C@H]1[C@@H]2CC[C@]2(C)[C@@H](NCCCCCCN3C(=O)C=CC3=O)CC[C@H]12`, the Potency entry in test [1], in test [2], in test [3], in test [4], in test [5] and in [6] was “inactive” throughout. The Potency result in [7] and in test [8] was “inactive” in each case.

Consider `COc1nc(C)cnc1NS(=O)(=O)c1cccnc1-c1ccc(-c2nnco2)cc1`, for which the Potency result in test [1], in [2], in test [3], in test [4], in [5] and in [6] was “inactive” throughout. In addition, the Potency entry in test [8] is “inactive”.

Turning to `CCN1C[C@H](C)n2c(c(O)c3c(=O)n(Cc4ccc(F)c(Cl)c4)nc(C(=O)NC)c32)C1=O`, the Potency result in [1], in test [2], in test [3], in test [4], in [5] and in test [6] was “inactive” each time. For the same compound, the Potency result in [7] and in test [8] was “inactive” each time.

Turning to `CC1(C)[C@H]2CC[C@]3(C)[C@@H](C(=O)C=C4[C@@H]5C[C@@](C)(C(=O)O)CC[C@]5(C)CC[C@]43C)[C@@]2(C)CC[C@@H]1O`, the Potency result in test [1], in [2], in test [3], in test [4], in test [5] and in test [6] was “inactive” in each case. Moreover, the Potency entry in test [8] is “inactive”.

Consider `O=C(O)Cc1cccc(OCCCN(Cc2cccc(C(F)(F)F)c2Cl)CC(c2ccccc2)c2ccccc2)c1`, for which the Potency result in test [1] and in [8] was “inactive” throughout. Moreover, the Potency in [2] is 14.8 µM (active); in [3], 23.5 µM (active); in test [4], 23.5 µM (active); in test [5] it was 6.62 µM (active); in [6], 27.3 µM (active); in [7], 23.5 µM (active).

With `N#Cc1c(N(CC(=O)O)CC(=O)O)sc(C(=O)O)c1CC(=O)O`, the Potency result in [1], in test [2], in test [3], in test [4], in [5] and in [6] was “inactive” throughout. In addition, the Potency result in [7] and in test [8] was “inactive” throughout.

For the compound `CC(=O)N1CCN(c2ccc(OCc3nn(C)c(C)c3-c3cccc4c(CCCOc5cc(C)c(Cl)c(C)c5)c(C(=O)O)n(Cc5cccnc5)c34)cc2)CC1`, the Potency entry in test [1] and in test [8] was “inactive” throughout. For the same compound, the Potency in [2] was 18.7 µM (active); in [3], 23.5 µM (active); in [4], 14.8 µM (active); in test [5], 4.18 µM (active); in test [6], 24.3 µM (active); in [7] it was 14.8 µM (active).

On to `CC(C)CN(C[C@@H](O)[C@H](Cc1ccccc1)NC(=O)O[C@H]1CO[C@H]2OCC[C@H]21)S(=O)(=O)c1ccc(N)cc1`, for which the Potency result in [1] and in [3] was “inactive” throughout. The Potency is 14.8 µM (active) in [2], 5.9 µM (active) in test [4], 2.35 µM (active) in test [5] and 6.11 µM (active) in test [6].

For `Nc1nc(Cl)nc2c1ncn2[C@@H]1O[C@H](CO)[C@@H](O)[C@H]1F`, the Potency in [1] is 0.0234 µM (active); in test [2], 0.0372 µM (active); in [3], 0.001 µM (active); in test [4] it was 0.0296 µM (active); in test [5], 0.001 µM (active); in [6], 0.0485 µM (active). In addition, in test [7], the Potency is 0.001 µM (active). Moreover, the Potency entry in test [8] was “inactive”.

With `Cc1cnc(-c2cc(N3CCN(C(=O)CCS(C)(=O)=O)CC3)ncc2Cl)c(C)c1`, the Potency entry in test [1], in [2], in test [3], in [7] and in test [8] was “inactive” throughout. In addition, the Potency in [4] was 4.69 µM (active); in [5], 16.6 µM (active).

As to `Cc1ccc(S(=O)(=O)OCC(=O)Nc2ccc(C(=O)O)c(O)c2)cc1`, the Potency entry in test [1], in [2], in test [3], in [6], in [7] and in [8] was “inactive” throughout. Also, the results for the Potency in [4] and in test [5] were 14.8 µM (active) and 9.35 µM (active), respectively.

On to `N#CC(c1ccnc(NCCc2cccnc2)n1)c1nc2ccccc2s1` (centres undefined), for which the Potency entry in [1] was “inactive”. Besides, the Potency was 29.6 µM (active) in test [2]; 9.35 µM (active) in test [3]; 4.69 µM (active) in test [4]; 11.8 µM (active) in test [5]; 24.3 µM (active) in test [6].

On to `CN(C)CCN(Cc1ccc(Cl)cc1)c1ccccn1`, for which the Potency result in test [1], in test [3], in test [6] and in test [8] was “inactive” throughout. For the same compound, the Potency in test [2] was 29.6 µM (active); in test [4], 18.7 µM (active); in test [5], 10.5 µM (active).

In the case of `CO[C@H]1/C=C\O[C@@]2(C)Oc3c(C)c(O)c4c(O)c(c(C=NN5CCN(C6CCCC6)CC5)c(O)c4c3C2=O)NC(=O)C(C)=CC=C[C@H](C)[C@H](O)[C@@H](C)[C@@H](O)[C@@H](C)[C@H](OC(C)=O)[C@H]1C`, the Potency in test [1] is 0.523 µM (active); in [2] it was 0.296 µM (active); in test [4], 0.0296 µM (active); in test [5], 0.0059 µM (active); in test [6], 0.001 µM (active); in [7], 0.001 µM (active). In addition, in [8], the Potency is 2.35 µM (active). Besides, the Potency result in test [3] is “inactive”.

For the compound `CNC1CCC(N(Cc2cccc(-c3ccncc3)c2)C(=O)c2sc3ccccc3c2Cl)CC1` (centres undefined), the Potency result in test [1], in test [2] and in test [8] was “inactive” throughout. Also, the Potency in test [3] is 23.5 µM (active); in test [4] it was 14.8 µM (active); in [5], 23.5 µM (active); in [6], 24.3 µM (active); in test [7], 26.4 µM (active).

For the compound `C[C@H]1O[C@@H](n2cc(F)c(=O)[nH]c2=O)[C@H](O)[C@H]1O`, the result in test [9] was inactive. Further, the Potency entry in test [2], in test [3] and in [8] was “inactive” throughout. In addition, the Potency in [7] is 4.69 µM (active).

With `C=CCc1cccc(C=NNC(=O)CN2CCN(Cc3ccccc3)CC2)c1O`, the result in [10] and in [9] was inactive. Moreover, the Potency in test [2] is 18.7 µM (active); in test [3] it was 6.62 µM (active); in [5], 11.8 µM (active); in test [6], 9.68 µM (active). In addition, in test [8], the Potency entry was “inactive”.
